The values below come from PubChem BioAssay (NCI).

About 79,000 compounds went through this panel and 15% of them were active in at least one assay; those are over-represented in the sample as a whole. Activity calls are given as the source filed them. Cut-off read from the data, not from the text of the source: active = growth inhibition above about 70%; inactive = the rest.

The assay is described as follows: NCI Yeast Anticancer Drug Screen. Data for the bub3 strain (AID 167). The note with it: S. cerevisiae bub3 mutant strain, at 50.0 µM, active compounds read high. As to the method: Growth inhibition of yeast strains with defined genetic alterations is measured as a screen for potential anti-cancer activity. Selected strains with alterations in DNA damage repair or cell cycle control were exposed to compounds and growth inhibition was measured relative to vehicle treated controls. The strain used in this assay is bub3
For the compound `Cc1cc(C)n2ncnc2n1`, the growth inhibition was -5.15% (inactive).
With `COc1cc([N+](=O)[O-])c(OC)cc1Nc1ccccc1C(=O)O` the figure was 29.4% (inactive).
Consider `Cc1ccc(-c2c(C#N)c(-c3ccc([N+](=O)[O-])cc3)c(C#N)c(=O)n2NS(=O)(=O)c2ccccc2)cc1`, for which the growth inhibition is 14.6% (inactive).
Turning to `COc1cc(C(=O)O)c(O)c(OC)c1OC`, the growth inhibition was -13% (inactive).
As to `Cc1cc2c(=O)[nH]cnc2[nH]1`, the growth inhibition is 13.8% (inactive).
For the compound `COc1cc(C(=O)Nc2cccc3ccccc23)c(Br)c(OC)c1OC`, the growth inhibition was 53.5% (inactive).
Take `COc1cc(O)c2c(c1)C(=O)c1cc3c(c(O)c1C2=O)C(O)C(OC)C(C)(O)C3O` (stereo not given): the growth inhibition was 64.8% (inactive).
Consider `CC(C(=O)O)c1ccc(-n2nnc3c(=O)[nH][nH]c(=O)c32)cc1` (stereo not given), for which the growth inhibition is 2.8% (inactive).
With `C/C(=N\N=C(/C)c1ccc(C)cc1)c1ccc(C)cc1` the figure was 2.45% (inactive); with `COC1OC(CO)C(OC(C)=O)C(OC(C)=O)C1OC(C)=O` (stereo not given), 12.6% (inactive); with `O=C(O)/C(=C/c1ccccc1[N+](=O)[O-])c1ccccc1`, -8.85% (inactive).
On to `CC(=O)Nc1ccc(Cc2ccc(Cl)cc2)cc1`, for which the growth inhibition is -9.8% (inactive).
Regarding `CCOC(=O)/C=C\[C@H]1OC(C)(C)O[C@H]1[C@H](O)[C@H]1COC(C)(C)O1`, the growth inhibition was -11.8% (inactive).
For the compound `COc1cc(C(=O)N2C[C@H](O)C[C@H]2C(=O)O)cc(OC)c1OC`, the growth inhibition was -16.4% (inactive).
With `CN(C)CCNC(=O)c1cccc2c1Oc1cccc([N+](=O)[O-])c1O2`, the growth inhibition is -12.1% (inactive).
Take `COc1cc(NS(=O)(=O)c2ccc(C)cc2)c2c(c1N)C(=O)c1ccccc1C2=O`: the growth inhibition was 5.55% (inactive).
Turning to `COC(=O)CCC(CCC(=O)O)([N+](=O)[O-])[N+](=O)[O-]`, the growth inhibition was -12.1% (inactive).
Turning to `O=C(Nc1ccccc1)C1CC=C2CCC3OC(=O)C1C23` (stereo not given), the growth inhibition is -14.7% (inactive).
Regarding `CCOC(=O)c1nc(N)c2c(CC#N)nn(C)c2n1`, the growth inhibition is 9.95% (inactive).
For `CC(=O)OC(NC(=O)c1cc(C)cc(C)c1)c1ccncc1` (stereo not given), the growth inhibition is 4.6% (inactive).
On to `O=C1NC(O)c2cccc(F)c2O1` (stereo not given), for which the growth inhibition was 6.7% (inactive).
For `O=C(Oc1ccc(OC(=O)c2ccccc2)c(C2CCCCCC2)c1)c1ccccc1`, the growth inhibition was 7.1% (inactive).
With `CCCCSCCOC(=O)C1C2CCC(O2)C1C(=O)O` (stereo not given) the figure was -1.25% (inactive); with `NCCNc1ncnc2ccccc12`, -1.35% (inactive).
Take `CCOC(=O)/C(F)=C/c1cccc(C)c1`: the growth inhibition is -5.45% (inactive).
With `CC(C)CCCC(C)C1CCC2C3C(O)CC4CCCCC4(C)C3CCC12C` (stereo not given), the growth inhibition was 95.7% (active).
Consider `CC(C)CNC(=S)N/N=C/c1ccc(C(C)C)cc1`, for which the growth inhibition is -13.1% (inactive).
As for `Cc1c(CN2CCOCC2)c(CN2CCOCC2)c(C)n1-c1ccc(Cl)cn1`, the growth inhibition is -15.7% (inactive).
In the case of `Cc1ccc(NC(=O)CCc2nnc3s/c(=C\c4cccc([N+](=O)[O-])c4)c(=O)n23)cc1`, the growth inhibition is 10.7% (inactive).
Consider `Cc1ccccc1-c1nnc(-c2ccc3ccccc3c2)o1`, for which the growth inhibition is 1.05% (inactive).
As for `O=C(O)CC1C(=O)OC2C3COC(=O)c4cc(O)c(O)c(O)c4-c4c(cc(O)c(O)c4O)C(=O)OC2C(OC(=O)c2cc(O)c(O)c4c2C1C(O)C(=O)O4)C(OC(=O)c1cc(O)c(O)c(O)c1)O3` (stereo not given), the growth inhibition was 35.5% (inactive).
For the compound `O=C(NN1C(=O)C(Cl)C1c1ccccc1Cl)c1ccccc1O` (stereo not given), the growth inhibition was -21% (inactive).
Regarding `CCOC(=O)c1cccc2ncccc12`, the growth inhibition was -9.05% (inactive).
In the case of `O=c1oc2ccccc2cc1-n1nnc2cc([N+](=O)[O-])ccc21`, the growth inhibition is 12.8% (inactive).
In the case of `O=C(CC/C=C(/CS(=O)(=O)c1ccccc1)S(=O)(=O)c1ccccc1)c1ccccc1`, the growth inhibition was -6.15% (inactive).
As to `Cc1ccc(-c2c3c(n(C4OC(CO)C(O)C(O)C4O)c(=S)c2C#N)CC(C)(C)CC3=O)cc1` (stereo not given), the growth inhibition was 9.15% (inactive).
With `O=C(c1ccccc1)C1Nc2ccc(Cl)cc2C2C=CCC12` (stereo not given), the growth inhibition was -0.35% (inactive).
`C=C1C(=O)O[C@@H]2/C=C(\C)CC/C=C(/COC(C)=O)C[C@@H](OC(C)=O)[C@@H]12`: the growth inhibition was -1.4% (inactive).
Under `CCN1C(=O)/C(=C\c2ccccc2)N=C1C` stands -12.8% (inactive).
Regarding `NCCCNC1CCCCC1`, the growth inhibition is 1.7% (inactive).
